Relative cell viability data for seven molecules are collected here from the supplement of paper PMC4100887.

± gives the standard deviation of the averaged measurements.

One assay relates to IMR-90. The assay can be described thus: relative cell viability (ATPlite) vs untreated control (fraction); higher = less toxic. The note with it: 1 µM; 72 h. Background: Cellular ATP, detected with luciferase, serves as a proxy for viable cell number.
The test system of assay [1] is K562. The assay is described as above. As to conditions: 1 µM; 72 h.
In assay [2] the test system is K562. The assay can be described thus: relative cell viability (ATPlite) vs untreated control, with imatinib (fraction); higher = less toxic. As to conditions: 1 µM; 72 h; imatinib 0.125 µM.

Regarding `O=C1NC(=O)c2c1c1c3ccccc3n3c1c1c2c2ccccc2n1[C@H]1CC[C@@H]3O1`, the relative cell viability with IMR-90 turned out to be 1.04 ± 0.092; in the assay with K562 [1], 0.872 ± 0.058; in the assay with K562 [2] it was 0.797 ± 0.069.

Turning to `COC(=O)[C@]1(O)C[C@@H]2O[C@@]1(C)n1c3ccccc3c3c4c(c5c6ccccc6n2c5c31)C(=O)NC4` [K-252a, Nocardiopsis sp.], the figures for the relative cell viability in the assay with IMR-90, in the assay with K562 [1] and with K562 [2] were 0.668 ± 0.06, 0.305 ± 0.26 and 0.363 ± 0.26, respectively.

`COc1ccc2c(c1)/C(=C/c1cnc[nH]1)C(=O)N2`: the relative cell viability in the assay with IMR-90 was found to be 1.31 ± 0.26; with K562 [1], 0.907 ± 0.17; with K562 [2], 0.881 ± 0.08.

Take `O=[N+]([O-])/C=C/c1ccc2c(c1)OCO2` [Syk Inhibitor III]: the values for the relative cell viability in the assay with IMR-90, with K562 [1] and in the assay on K562 [2] were 0.932 ± 0.087, 0.819 ± 0.063 and 0.753 ± 0.033, respectively.

Consider `NC(=NN=Cc1ccc(-c2cccc([N+](=O)[O-])c2)o1)N[N+](=O)[O-]` [ERK Inhibitor III], for which the relative cell viability came out at 1.01 ± 0.12 in the assay on IMR-90, 0.937 ± 0.079 in the assay with K562 [1] and 0.775 ± 0.053 with K562 [2].

As for `O=S(=O)(c1c(O)c(Cl)cc(Cl)c1Cl)c1c(O)c(Cl)cc(Cl)c1Cl` [p38 MAP Kinase Inhibitor IV], the figures for the relative cell viability in the assay with IMR-90, with K562 [1] and with K562 [2] were 0.988 ± 0.073, 0.813 ± 0.076 and 0.762 ± 0.026, respectively.

`CC(C)(C)c1cc(C=C(C#N)C#N)cc(Br)c1O`: the results for the relative cell viability in the assay with IMR-90, in the assay on K562 [1] and in the assay with K562 [2] were 0.962 ± 0.047, 1 ± 0.12 and 0.847 ± 0.017, respectively.
